Results on 40 compounds are retold here after the supplement of paper PMC10981050.

Where a name gives a salt, the structure may show the parent alone.

The experiment concerns OCI-AML2. Nature of the experiment: cell viability relative to vehicle control; higher = less cytotoxic. The settings on record: 10 µM; SRSF2 genotype: wt/wt. An outline of the steps:
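Each screen used CRISPR-edited mutant and wild-type clones from four leukaemia lines. Compounds were acoustically dispensed at a single 10 µM dose, and CellTiter-Glo luminescence was read after 48 h with the supernatant first removed. Viability was analysed in Genedata Screener and given as percent of the on-plate vehicle control.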
In general, cell viability refers to a read-out of living cells in per cent, often relative to untreated cells. As to `CC(C)Cc1ccc(C(C)C(=O)O)cc1` (stereo not given) [Ibuprofen (Advil)], the cell viability came out at 101%.
To `COCCOc1cnc2ccn([C@H](C)c3nnc4c(F)cc(-c5cnn(C)c5)cn34)c(=O)c2c1` belongs 85.9%; to `CC(=O)O[C@H]1C(=O)[C@@]2(C)[C@H]([C@H](OC(=O)c3ccccc3)[C@]3(O)C[C@H](OC(=O)[C@H](O)[C@@H](NC(=O)c4ccccc4)c4ccccc4)C(C)=C1C3(C)C)[C@]1(OC(C)=O)CO[C@@H]1C[C@@H]2O` [Paclitaxel (Taxol)], 12.1%; to `O=C[C@H](O)[C@H]1OC(=O)[C@@H](O)[C@H]1O` [D-Glucurone], 94.2%.
Take `CC(Oc1cc(-c2cnn(C3CCNCC3)c2)cnc1N)c1c(Cl)ccc(F)c1Cl` [(S)-crizotinib]: the cell viability was found to be 75.3%.
Turning to `CCS(=O)(=O)N1CCC([C@@H](C)n2c(C)c(C(=O)NCc3c(OC)cc(C)[nH]c3=O)c3ccccc32)CC1`, the cell viability was found to be 109%.
On to `C#Cc1cccc(Nc2ncnc3cc4c(cc23)OCCOCCOCCO4)c1` [Icotinib], for which the cell viability is 94.5%.
`COc1cc(Nc2c(C#N)cnc3cc(OCCCN4CCN(C)CC4)c(OC)cc23)c(Cl)cc1Cl` [Bosutinib (SKI-606)]: the cell viability was 7.73%.
Turning to `COC(=O)N[C@H](C(=O)N1CC2(CC2)C[C@H]1c1nc(-c2ccc3c(c2)C(F)(F)c2cc(-c4ccc5[nH]c([C@@H]6[C@H]7CC[C@H](C7)N6C(=O)[C@@H](NC(=O)OC)C(C)C)nc5c4)ccc2-3)c[nH]1)C(C)C` [Ledipasvir (GS5885)], the cell viability was found to be 91.8%.
Consider `Clc1ccc(CSC(Cn2ccnc2)c2ccc(Cl)cc2Cl)cc1` (stereo not given) [Sulconazole Nitrate], for which the cell viability was found to be 45.1%.
`COc1ccc2c(c1)c(CC(=O)OCC(=O)O)c(C)n2C(=O)c1ccc(Cl)cc1` [Acemetacin (Emflex)]: the cell viability worked out at 104%.
On to `CC(C)(O)C1CCC(C)(C2C(O)CC3(C)C4CC(O)C5C(C)(C)C(O)CCC56CC46CCC23C)O1` (stereo not given) [Cyclogalegenol], for which the cell viability came out at 103%.
`Cc1cc(Cn2cnc3c2CC(C(=O)O)N(C(=O)C(c2ccccc2)c2ccccc2)C3)ccc1N(C)C` (stereo not given): the cell viability is 117%.
To `CC[C@H](NC(=O)[C@H](C)NC)C(=O)N1C[C@@H](O)C[C@H]1Cc1c(-c2[nH]c3cc(F)ccc3c2C[C@@H]2C[C@H](O)CN2C(=O)[C@H](CC)NC(=O)[C@H](C)NC)[nH]c2cc(F)ccc12` belongs 107%; to `NCCCCCC(=O)O`, 99%; to `Cc1ccc(NC(=S)NNc2c([N+](=O)[O-])cc(C(F)(F)F)cc2[N+](=O)[O-])cc1Cl`, 94.4%.
As for `CCCCCCCCCC(C)=O` [Methylnonylketone], the cell viability is 97.2%.
On to `CC(C)n1nccc1-c1ncccc1COc1cccc(O)c1C=O` [Voxelotor(GBT440, GTx011)], for which the cell viability was 98.3%.
Take `O=c1cc(CN2CCOCC2)occ1OCCCCCSc1ccnc2cc(C(F)(F)F)ccc12`: the cell viability stood at 34.3%.
In the case of `CCCOC(=O)c1cc(O)c(O)c(O)c1` [Propyl gallate], the cell viability came to 97.5%.
On to `Cn1c2ccccc2c2c3c(c4c5ccccc5n(CCC#N)c4c21)CNC3=O`, for which the cell viability was found to be 65.6%.
For the compound `CC(C)c1ccccc1Cc1cc(C(=O)Nc2ccc(S(=O)(=O)c3ccccc3C(C)(C)C)cc2)c(O)c(O)c1O`, the cell viability amounted to 8.83%.
With `COc1ccc2cc1Oc1ccc(cc1)C[C@H]1c3cc(c(OC)cc3CCN1C)Oc1c(O)c(OC)cc3c1[C@H](C2)N(C)CC3` [Fangchinoline], the cell viability is 0.56%.
`CC(C)C(=O)Oc1ccc(CO)cc1[C@H](CCN(C(C)C)C(C)C)c1ccccc1` [Fesoterodine Fumarate]: the cell viability came to 98%.
To `COc1ccc2c(c1)c(CC(=O)O)c(C)n2C(=O)c1ccc(Cl)cc1` [Indometacin Sodium] belongs 110%; to `Nc1cccc(S(=O)(=O)N2CCCN(S(=O)(=O)c3ccc4c(c3)OCCO4)CC2)c1`, 97.5%.
Consider `Cc1cc(-c2ncc(CC(=O)Nc3ccc(-c4cnccn4)cn3)cc2C)ccn1`, for which the cell viability was determined as 63.5%.
For `CC(C)(O)C1CCC(C)(C2C(O)CC3(C)C4CC(OC5OC(CO)C(O)C(O)C5O)C5C(C)(C)C(OC6OCC(O)C(O)C6O)CCC56CC46CCC23C)O1` (stereo not given) [Astragaloside A], the cell viability worked out at 103%.
On to `O=c1[nH]cnc2c1ncn2[C@H]1C[C@H](O)[C@@H](CO)O1` [2'-Deoxyinosine], for which the cell viability was 111%.
As for `CCN(CC)C(=O)C1(c2ccccc2)CC1CN` (stereo not given) [Milnacipran HCl], the cell viability is 108%.
In the case of `Clc1ccc(COC(Cn2ccnc2)c2ccc(Cl)cc2Cl)cc1` (stereo not given) [Econazole nitrate (Spectazole)], the cell viability was determined as 52.4%.
Regarding `COc1cc(C(=O)OCCCCNC(=N)N)cc(OC)c1O` [Leonurine], the cell viability is 107%.
For `C[C@@H](Oc1ccc2[nH]nc(/C=C/c3cnn(CCO)c3)c2c1)c1c(Cl)cncc1Cl`, the cell viability came to 4.14%.
Consider `COc1ccccc1S(=O)(=O)Nc1ccc2c(c1)CN(C)C(=O)N2`, for which the cell viability was 40.2%.
To `Clc1cccc(CN=C2Nc3ccccc3NC23CCNCC3)c1` [Liproxstatin-1] belongs 71.5%; to `O=C(O)c1ccc(O)c2ncccc12`, 102%.
As to `CO[C@H]1C[C@@H]2CC[C@@H](C)[C@@](O)(O2)C(=O)C(=O)N2CCCC[C@H]2C(=O)O[C@H]([C@H](C)C[C@@H]2CC[C@@H](OP(C)(C)=O)[C@H](OC)C2)CC(=O)[C@H](C)/C=C(\C)[C@@H](O)[C@@H](OC)C(=O)[C@H](C)C[C@H](C)/C=C/C=C/C=C/1C` [Deforolimus (MK-8669)], the cell viability amounted to 64%.
In the case of `Cc1ccc(-c2n[nH]c3c2C(c2cccc(O)c2)N(c2ccc(C(=O)O)cc2)C3=O)cc1` (stereo not given), the cell viability was 106%.
Turning to `C=C(C(=O)O)C1CCC(C)C2CCC(C)=CC12` (stereo not given) [Artemisic acid], the cell viability came to 103%.
For `CC(C)c1ccc(NC(=O)Cn2cnc3c2c(=O)n(C)c(=O)n3C)cc1`, the cell viability is 91%.
